PLC-beta3 inh: inhibitors of human phospholipase C beta3; inhibition, % at 12.2 µM; 370,000 compounds, 0.18% hits; AID 720704; Purified PLC-beta3, fluorogenic substrate, fluorescence; Q01970; in the data active = inhibition above about 11%;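 also: 0% = median of compound wells on plate and 100% = full blocker control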
UHRF1 MBD2 ctr: blocks human UHRF1 binding to methylated DNA. Q96T88. UHRF1 binding to methylated oligo, TR-FRET. 370,000 compounds, 0.75% hits. inhibition, % at 4.4 µM; in the data active = inhibition above about 21%;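 also: UHRF1 SRA domain binding a hemimethylated CpG hairpin DNA probe; 0% = median of test compound wells and 100% = reference inhibitor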
PLC-gamma1 inh: PLC-gamma1 (human) inhibition, primary screen | 370,000 compounds, 0.84% hits | purified PLC-gamma1, fluorogenic substrate, fluorescence | inhibition, % at 12.2 µM
LEDGF integ inh: blocks HIV-1 LEDGF/p75-dependent DNA integration; TR-FRET IN-LEDGF/p75 DNA integration, Eu/Cy5; inhibition, % at 3.7 µM; 370,000 compounds, 0.64% hits; AID 743269;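 active = inhibition above the screen-wide mean plus 3 SD, cut at about 13% in these data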;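 also: signal is the Cy5 over europium emission ratio at 671 and 618 nm; 0% = plate median of compound wells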
MBD2 DNA inh: MBD2-methylated oligo binding inhibition; Q9UBB5; TR-FRET, MBD2 binding to methylated oligonucleotide; inhibition, % at 4.4 µM; 370,000 compounds, 0.31% hits; in the data active = inhibition above about 13%
PLCgamma1 ctr: counter-screen for PLC-beta3 inhibitors: inhibitors of human PLC-gamma1; shares compounds with PLC-gamma1 inh; purified PLC-gamma1, fluorogenic substrate, fluorescence; inhibition, % at 12.3 µM; 3,300 compounds, 3.1% hits; AID 743258
PLCbeta3 conf: human PLC-beta3 inhibition, confirmation | purified PLC-beta3, fluorogenic substrate fluorescence | 3,300 compounds, 1% hits | inhibition, % at 12.3 µM | shares compounds with PLC-gamma1 inh; in the data active = inhibition above about 11%
An asterisk follows results filed as active; . = no result given. Rows were chosen to be rich in hits. Some 2.4% of all compounds tested hit in one or more screens of this group. Rule as the data show it, unless noted: active = inhibition above about 9.5%; inactive = the rest.

SMILES | PLC-beta3 inh | UHRF1 MBD2 ctr | PLC-gamma1 inh | LEDGF integ inh | MBD2 DNA inh | PLCgamma1 ctr | PLCbeta3 conf
COc1cccc(C(C2=C(O)CC(C)(C)CC2=O)C2C(=O)CC(C)(C)CC2=O)c1 (stereo not drawn) | 1 | -1 | 3 | 1 | 2 | . | .
Cc1ccc(NC(=O)CSc2nnc(-c3cc(-c4ccc(Cl)cc4)n[nH]3)n2N)cc1 | -1 | 1 | 2 | -2 | 3 | . | .
CCOC(=O)C1CCCN(C(=O)c2ccc(Cl)cc2)C1 (stereo not drawn) | -8 | 3 | 1 | -5 | 2 | . | .
CC(C)(C)OC(=O)N1CCC[C@H]1C(=O)N1CCC[C@H]1C(=O)NCc1ccncc1 | 4 | -1 | 12* | 5 | 3 | -4 | -73
C=CCOC(=O)CN1C(=O)c2ccccc2C1=O | 12* | 7 | 9 | 5 | -1 | 2 | 4
COc1ccccc1NC(=O)c1ccccc1S(=O)(=O)c1ccccc1[N+](=O)[O-] | 3 | -2 | -1 | -4 | 0 | . | .
OC1OC2COC(c3ccccc3)OC2C(O)C1O (stereo not drawn) | 11* | 2 | 6 | 0 | 3 | -5 | -4
COc1ccc(/C=C/S(=O)(=O)NC2CCCC2)c(CNC(=O)OC(C)(C)C)c1 | 1 | -2 | 0 | -4 | -6 | . | .
Cc1cc(C)cc(N(CC(=O)NCc2ccco2)C(=O)CCC(=O)Nc2ccccn2)c1 | 5 | 2 | 11* | 1 | 4 | -3 | -5
O=C(Nc1ccnn1C1CCN(CCCC2CCCC2)CC1)c1ccccc1Cl | -4 | 2 | 11* | 1 | -1 | -3 | 4
COc1cc(/C=N/NC(=O)[C@H](Cc2c[nH]c3ccccc23)NC(=O)OCC(C)C)cc([N+](=O)[O-])c1O | 8 | -9 | 14* | 1 | -11 | 2 | 2
Cc1ccc(CNC(=O)CCCC(=O)O)cc1 | 11* | 2 | 5 | 2 | 3 | -6 | -2
COc1ccccc1NC(=O)N1CCN(CCc2ccccc2)CC1 | -5 | 0 | 2 | -2 | -3 | . | .
COc1ccc(CNS(=O)(=O)c2cc3c(cc2Br)CC(C)N3C(C)=O)cc1 (stereo not drawn) | -2 | 0 | -1 | -3 | 2 | . | .
COc1ccc(-n2c(SCC(=O)Nc3ccccc3-c3ccccc3)nnc2-c2ccccn2)cc1 | 6 | 0 | 10* | 6 | -4 | 1 | -4
CS(=O)(=O)n1nc(OC(=O)c2cccs2)cc1N | 10 | 3 | 12* | 1 | -3 | -5 | 2
Cc1cccc(OCC(O)Cn2c(=N)n(Cc3ccccc3)c3ccccc32)c1 (stereo not drawn) | 1 | 0 | 12* | 3 | -5 | 0 | -6
O=C(NC1CCCCN(Cc2ccc(Cl)cc2)C1=O)C(c1ccccc1)c1ccccc1 (stereo not drawn) | 0 | 1 | 2 | -2 | 6 | . | .
O=C1CCC2(CCC(c3ccccc3)CC2)N1CCO (stereo not drawn) | 7 | -1 | 4 | 0 | -1 | . | .
COc1ccc(N2CCN(CCCNC(=O)CCc3ccc(F)cc3)CC2)cc1 | 2 | -1 | 1 | -2 | 3 | . | .
COC(CNC(=O)[C@H](Cc1c[nH]c2ccccc12)NC1(C(=O)NC(c2ccccc2)c2ccccc2)CCCCC1)OC | -1 | 0 | -1 | 1 | -2 | . | .
COc1cccc(CNC(=O)c2ccc(CS(=O)(=O)Cc3ccc(C)cc3)o2)c1 | -7 | -3 | 4 | 1 | 0 | . | .
CC(C)(C)OC(=O)N1CCC[C@@H]1C(=O)N1CCC[C@H]1C(=O)NCc1ccccc1 | 3 | -1 | 0 | 1 | -1 | . | .
Cc1cc(-c2n[nH]c(=S)n2N=Cc2ccc(-c3ccccc3)cc2)n[nH]1 | -1 | 1 | 1 | -1 | 2 | . | .
CCCNC(=O)C(Cc1ccc(OC)cc1)NC(=O)c1ccc(Cl)cc1 (stereo not drawn) | 8 | 4 | 13* | 4 | 1 | -6 | 0
SMILES | PLC-beta3 inh | UHRF1 MBD2 ctr | PLC-gamma1 inh | LEDGF integ inh | MBD2 DNA inh | PLCgamma1 ctr | PLCbeta3 conf
CN(C(=O)C1CCN(c2cncnc2)CC1)C1CCCCC1 | -8 | -1 | -7 | 3 | 5 | . | .
O=C(CCNC(=O)c1ccccc1)NCCc1ccc(Cl)cc1 | 0 | 3 | 9.6* | 2 | 2 | -5 | -4
Cc1onc(-c2ccc(Cl)cc2)c1-c1ccn(S(=O)(=O)c2cccc(Cl)c2)n1 | -2 | 6 | 9.8* | 10 | -2 | 1 | -6
COCCN(C(=O)COC(=O)Cc1coc2cc(C)ccc12)c1c(N)n(Cc2ccccc2)c(=O)[nH]c1=O | 1 | 3 | -2 | 7 | 1 | . | .
O=C(CCS(=O)(=O)c1cccs1)Nc1ccc(C(=O)NCc2ccc(F)cc2)cc1 | 10 | 5 | 9.6* | 2 | -6 | -9 | -2
O=C(c1ccc(C#Cc2ccccc2)cc1)N1CCC(O)CC1 | 1 | -4 | 0 | 2 | 2 | . | .
Cc1cc(C)n2cc(CSCc3ccco3)nc2n1 | -26 | -3 | -27 | 1 | -1 | . | .
CC1CCN(CCCNC(=O)C2CCC(CNS(=O)(=O)c3cccc4nsnc34)CC2)CC1 (stereo not drawn) | -5 | -3 | 5 | 0 | -5 | . | .
COc1ccc(NC(=O)[C@@]2(CC(=O)O)CC(/C=C/c3ccccc3)=NO2)cc1 | -17 | 6 | -9 | -1 | 2 | . | .
Cc1ccccc1SCC(=O)Nc1ccc(N2CCOCC2)cc1 | -10 | -2 | -2 | 0 | 0 | . | .
C=CCC12C=C(OC)C(=O)C(C1=O)C1c3ccccc3CC12 (stereo not drawn) | 3 | -6 | 1 | 3 | -4 | . | .
COc1ccc(Nc2nc(-c3ccc(OC)cc3)c(CCC(=O)O)s2)cc1 | -10 | 0 | 9 | 3 | -2 | . | .
COc1cc(OC)cc(C(=O)NCC(=O)OCC(=O)N2c3ccccc3NC(=O)C2(C)C)c1 | -1 | 3 | 11* | 1 | 0 | 5 | 1
O=C(NCc1cccnc1)c1ccc(NC(=O)c2ccc([N+](=O)[O-])cc2)cc1 | -1 | -3 | 13* | 4 | -8 | -2 | -1
CCOC(=O)c1c(C)[nH]c(C(=O)COC(=O)c2oc3ccc(OC)cc3c2C)c1C | -2 | 1 | -2 | 2 | 1 | . | .
C[C@@H]1ON(C)[C@H]2C[C@H]3c4cc(-c5ccc(F)cc5)ccc4CCN3C[C@@H]12 | -28 | -1 | -25 | -2 | -1 | . | .
O=C(CCC1CCCC1)Nc1ccon1 | 4 | -1 | 12* | 3 | -5 | -3 | 3
COc1ccccc1/C=C/C(=O)OCCN1C(=O)c2ccccc2C1=O | -4 | -2 | 11* | 9 | -5 | -14 | -12
N#CCC(C(=O)c1cccnc1)c1ccccc1 (stereo not drawn) | 11* | -2 | 1 | 4 | -7 | 0 | -6
O=C(OCC#CCSc1nnc(-c2cccc3ccccc23)o1)c1ccc(SC(F)(F)F)cc1 | 1 | -2 | -3 | -5 | -5 | . | .

Source: PubChem BioAssay (The Scripps Research Institute Molecular Screening Center)
